Source: PubChem BioAssay (NCATS)
Several values for one entry are separate records, joined by “and”; a condition that tells them apart may be missing. Identical values can stand only once. Inconclusive results are not listed. Activity calls are given as the source filed them. Unless noted, calls come from the whole dose curve; as a rule, active = well fitted curve in the direction sought with a large enough effect; inconclusive = small, poorly fitted or top-dose-only effect, or another doubt; inactive = no such curve, though single readings can be large; an effect the other way counts as inactive or inconclusive.

Legend:
[1] = target: D(1A) dopamine receptor (Homo sapiens) (UniProt P21728); assay: HTS Assay for Allosteric Agonists of the Human D1 Dopamine Receptor: Primary Screen for Antagonists (AID 488983);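 note: calcium flux response to an EC80 dopamine challenge measured with no-wash dye; % is set by controls: 0 for no effect and ±100 for the full control effect; nearly all actives have a fitted effect of over 65% in size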
Sequence of D(1A) dopamine receptor (Homo sapiens) (P21728 whole entry, looked up): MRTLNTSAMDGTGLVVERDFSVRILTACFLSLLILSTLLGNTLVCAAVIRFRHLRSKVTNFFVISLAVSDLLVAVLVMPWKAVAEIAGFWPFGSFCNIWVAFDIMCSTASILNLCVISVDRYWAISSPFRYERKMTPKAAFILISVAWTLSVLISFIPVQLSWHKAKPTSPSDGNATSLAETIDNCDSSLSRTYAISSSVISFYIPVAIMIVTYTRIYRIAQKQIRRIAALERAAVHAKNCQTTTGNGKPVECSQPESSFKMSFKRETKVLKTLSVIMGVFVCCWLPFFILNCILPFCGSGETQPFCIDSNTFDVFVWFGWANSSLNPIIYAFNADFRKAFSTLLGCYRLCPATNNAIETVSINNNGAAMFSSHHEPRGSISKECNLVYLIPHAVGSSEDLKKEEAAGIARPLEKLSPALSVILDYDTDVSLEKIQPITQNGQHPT
How it was run: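 Cells are induced with tetracycline and incubated overnight at 30 C, then loaded with calcium dye for 30 to 90 minutes at room temperature. Compound addition is followed by a 180 s read, then an EC80 dopamine addition and another 180 s read.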

[2] = Validation screen for small molecules that induce genotoxicity in human embryonic kidney (HEK293T) cells expressing luciferase-tagged ELG1 (AID 493106); note: 0% is about no effect
How it was run: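 Luminescence from an ELG1-luciferase fusion serves as the read-out, rising when genetic stress elevates ELG1 protein. HEK293T reporter cells (2,000 per well) received 23 nL compound, incubated 16 hr at 37 °C, then ONE-Glo for 30 min at room temperature.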

[3] = target: ATPase family AAA domain-containing protein 5 (Homo sapiens) (UniProt Q96QE3); assay: Validation screen for small molecules that inhibit ELG1-dependent DNA repair in human embryonic kidney (HEK293T) cells expressing luciferase-tagged ELG1 (AID 493107);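 note: cells co-treated with the DNA-damaging agent 5-fluorouridine alongside compound; series mostly up to about 46 µM; % is set by controls: 0 for no effect and ±100 for the full control effect; inhibitors lower the ELG1-luciferase luminescence signal; nearly all actives have a fitted effect of over 70% in size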
Sequence of ATPase family AAA domain-containing protein 5 (Homo sapiens) (Q96QE3 whole entry, looked up, the tested form may be a part): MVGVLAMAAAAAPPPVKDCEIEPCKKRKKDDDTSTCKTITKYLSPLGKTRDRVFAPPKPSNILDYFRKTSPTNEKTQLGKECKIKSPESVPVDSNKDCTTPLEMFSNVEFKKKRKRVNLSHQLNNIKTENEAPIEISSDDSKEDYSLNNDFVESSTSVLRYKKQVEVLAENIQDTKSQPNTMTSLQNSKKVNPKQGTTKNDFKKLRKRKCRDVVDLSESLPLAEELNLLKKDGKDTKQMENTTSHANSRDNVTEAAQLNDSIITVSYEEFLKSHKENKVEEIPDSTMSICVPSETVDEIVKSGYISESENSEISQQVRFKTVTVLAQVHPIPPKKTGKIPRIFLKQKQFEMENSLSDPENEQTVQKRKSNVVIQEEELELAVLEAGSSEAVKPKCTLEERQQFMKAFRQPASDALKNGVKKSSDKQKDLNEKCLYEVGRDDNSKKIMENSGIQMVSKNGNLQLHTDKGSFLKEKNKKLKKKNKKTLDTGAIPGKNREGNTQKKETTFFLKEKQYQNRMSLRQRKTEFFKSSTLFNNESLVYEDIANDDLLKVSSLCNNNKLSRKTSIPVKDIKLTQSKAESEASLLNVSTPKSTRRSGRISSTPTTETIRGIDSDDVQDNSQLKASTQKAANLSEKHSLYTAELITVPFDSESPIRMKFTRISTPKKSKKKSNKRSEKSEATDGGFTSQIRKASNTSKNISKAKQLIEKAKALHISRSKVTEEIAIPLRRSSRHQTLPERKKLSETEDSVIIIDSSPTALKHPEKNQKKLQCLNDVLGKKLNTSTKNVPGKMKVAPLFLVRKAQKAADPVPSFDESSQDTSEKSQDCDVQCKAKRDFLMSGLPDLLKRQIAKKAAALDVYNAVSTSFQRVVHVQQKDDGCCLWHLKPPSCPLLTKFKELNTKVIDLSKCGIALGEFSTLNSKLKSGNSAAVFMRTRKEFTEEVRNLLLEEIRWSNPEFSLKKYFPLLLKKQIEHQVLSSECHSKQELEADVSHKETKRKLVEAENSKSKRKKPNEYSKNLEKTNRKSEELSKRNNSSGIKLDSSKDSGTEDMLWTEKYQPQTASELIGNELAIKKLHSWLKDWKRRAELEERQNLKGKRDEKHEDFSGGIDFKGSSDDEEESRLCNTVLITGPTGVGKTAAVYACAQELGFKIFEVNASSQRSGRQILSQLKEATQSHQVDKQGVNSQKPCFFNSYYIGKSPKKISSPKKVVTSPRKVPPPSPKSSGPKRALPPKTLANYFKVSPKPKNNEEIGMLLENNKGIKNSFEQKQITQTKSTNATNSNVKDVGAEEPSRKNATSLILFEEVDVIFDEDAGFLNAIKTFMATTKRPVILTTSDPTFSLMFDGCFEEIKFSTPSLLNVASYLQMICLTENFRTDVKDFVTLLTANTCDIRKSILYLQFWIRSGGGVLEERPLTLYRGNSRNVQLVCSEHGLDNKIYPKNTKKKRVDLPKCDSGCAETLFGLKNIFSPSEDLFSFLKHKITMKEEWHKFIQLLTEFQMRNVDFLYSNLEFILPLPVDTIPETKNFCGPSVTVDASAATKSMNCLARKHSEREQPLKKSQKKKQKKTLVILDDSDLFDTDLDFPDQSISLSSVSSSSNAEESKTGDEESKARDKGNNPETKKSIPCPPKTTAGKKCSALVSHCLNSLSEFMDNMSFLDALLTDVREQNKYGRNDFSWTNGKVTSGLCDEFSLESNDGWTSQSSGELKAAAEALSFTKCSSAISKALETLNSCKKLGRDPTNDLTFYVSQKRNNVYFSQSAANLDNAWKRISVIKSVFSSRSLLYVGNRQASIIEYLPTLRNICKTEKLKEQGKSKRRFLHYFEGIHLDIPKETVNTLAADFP
How it was run: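 Luminescence from ONE-Glo, developed 30 min at room temperature, served as read-out of ELG1-luciferase levels. Beforehand, reporter HEK293T cells received 5-fluorouridine plus test compound for 16 hr at 37 °C.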

[4] = target: Thyrotropin-releasing hormone receptor (Homo sapiens) (UniProt P34981); assay: qHTS for Small Molecule Agonists and Allosteric Enhancers of Human TRH Receptor: Validation Screen for Agonists (AID 493127;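 active = calcium activation more than 3 SD above the typical response in the agonist read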;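 note: intracellular calcium rise by fluo-8 fluorescence before TRH EC20 addition; 0% is about no effect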); details: TRH receptor agonist cell assay; at 2 µM; stronger effect = higher value
Sequence of Thyrotropin-releasing hormone receptor (Homo sapiens) (P34981 whole entry, looked up): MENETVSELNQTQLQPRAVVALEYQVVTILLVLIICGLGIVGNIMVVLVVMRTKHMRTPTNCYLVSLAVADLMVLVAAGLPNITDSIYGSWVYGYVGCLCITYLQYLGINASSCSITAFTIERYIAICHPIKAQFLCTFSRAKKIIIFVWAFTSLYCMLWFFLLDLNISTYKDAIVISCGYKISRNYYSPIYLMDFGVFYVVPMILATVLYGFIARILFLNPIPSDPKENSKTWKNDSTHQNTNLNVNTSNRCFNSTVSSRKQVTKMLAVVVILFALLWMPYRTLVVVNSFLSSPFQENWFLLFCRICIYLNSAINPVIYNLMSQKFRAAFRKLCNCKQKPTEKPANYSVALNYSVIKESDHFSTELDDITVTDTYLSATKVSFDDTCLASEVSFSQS
How it was run: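 Cells 2000/well, 10% FCS, 18 h 33.5C/5% CO2 → fluo-8 Ca dye, RT 30 min–1.5 h → FDSS baseline 10 × 1 s → compound added → 230 cycles (1 s/cycle) agonist mode. TRH controls.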

[5] = Nrf2 qHTS screen for inhibitors: Validation (AID 493153; active = well fitted inhibition curve with a large enough effect in the main read-out, with a control signal flat, not every such curve was filed as active); details: Potency: luciferase luminescence; viability change: measured here: cytotoxicity max response
How it was run: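 Luminescence from an ARE-firefly luciferase reporter in A549 cells gives Nrf2 inhibition; an earlier CellTiter-Fluor fluorescent read flags cytotoxicity. Cells in 5% FBS OPTI-MEM received compound dilution series for 18-24 h at 37°C.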

[6] = qHTS for Inhibitors of Cell Surface uPA Generation: Validation Assay (AID 493164); note: 0% is about no effect
How it was run: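 RAW 264.7 cells (4000/well) were plated overnight, then exposed for 18 h at 37 C, 5% CO2 to compounds in a 7-point 1:5 titration (2.45 nM–38.3 uM final). Intracellular ATP was read by ATP-Lite luminescence.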

[7] = target: Galactokinase (Homo sapiens) (UniProt P51570); assay: qHTS Validation Assay for Inhibitors of Human Galactokinase (GALK) (AID 493189); note: 0% is about no effect
Sequence of Galactokinase (Homo sapiens) (P51570 whole entry, looked up): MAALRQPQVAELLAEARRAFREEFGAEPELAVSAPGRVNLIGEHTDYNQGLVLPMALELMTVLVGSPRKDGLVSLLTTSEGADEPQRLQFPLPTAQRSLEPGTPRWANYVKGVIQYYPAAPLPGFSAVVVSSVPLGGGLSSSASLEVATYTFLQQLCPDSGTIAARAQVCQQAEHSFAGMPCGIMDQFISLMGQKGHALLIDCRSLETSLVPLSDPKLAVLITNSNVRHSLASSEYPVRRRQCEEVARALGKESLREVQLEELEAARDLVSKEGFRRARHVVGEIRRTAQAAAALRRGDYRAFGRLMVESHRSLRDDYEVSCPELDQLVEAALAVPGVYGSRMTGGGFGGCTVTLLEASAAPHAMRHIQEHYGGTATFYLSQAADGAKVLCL
How it was run: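 Compounds were pin-transferred into ATP buffer, then GALK-galactose mix was added (final 5 nM enzyme, 100 uM galactose, 35 uM ATP). After 1 h at room temperature, remaining ATP was measured luminescently.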

[8] = Validation screen for small molecules that induce DNA re-replication in SW480 colon adenocarcinoma cells (AID 504364); note: 0% is about no effect
How it was run: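 250 cells/well; compound pinned in; 48 hr, 37 C, 5% CO2; Hoechst added, 40 min; nuclear fluorescence imaged, 405 ex / 500-530 em; re-replication scored as increase in high-intensity nuclei.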

[9] = target: ATP-dependent 6-phosphofructokinase (Trypanosoma brucei brucei) (UniProt O15648); assay: qHTS Assay to Find Inhibitors of T. brucei phosphofructokinase: hit validation (AID 492961);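 note: luminescence reports ADP formed as PFK phosphorylates fructose-6-phosphate with ATP; series mostly up to about 51 µM; % is set by controls: 0 for no effect and ±100 for the full control effect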
Sequence of ATP-dependent 6-phosphofructokinase (Trypanosoma brucei brucei) (O15648 whole entry, looked up): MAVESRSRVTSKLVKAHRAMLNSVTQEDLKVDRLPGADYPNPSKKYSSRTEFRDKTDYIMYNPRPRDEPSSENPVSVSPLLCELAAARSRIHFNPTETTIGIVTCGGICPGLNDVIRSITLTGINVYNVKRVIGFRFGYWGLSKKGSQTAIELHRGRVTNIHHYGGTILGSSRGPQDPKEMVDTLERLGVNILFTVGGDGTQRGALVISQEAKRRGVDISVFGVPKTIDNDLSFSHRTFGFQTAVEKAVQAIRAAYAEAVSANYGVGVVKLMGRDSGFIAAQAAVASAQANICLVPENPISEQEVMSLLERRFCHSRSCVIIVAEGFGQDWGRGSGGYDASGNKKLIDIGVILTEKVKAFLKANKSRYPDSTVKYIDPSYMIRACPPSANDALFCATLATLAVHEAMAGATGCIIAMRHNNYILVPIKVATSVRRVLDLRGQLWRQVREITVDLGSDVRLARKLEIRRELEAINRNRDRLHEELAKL
How it was run: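 Reaction: 0.1 M triethanolamine pH 8.0, 5 mM MgCl2, F6P 0.5 mM, ATP 0.1 mM, PFK 1.25 nM, 45 min RT. Read-out: ADP-Glo luminescence. Analysis: concentration-response fits, classed by r2 and efficacy.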

NCCS(=O)(=O)O
inactive: Potency [1] | Potency [2] | Potency [3] | activation [4] 1.12% | Potency [5] | outcome [6] | Potency [7] | Potency [8]
-6.75%: viability change [5]

COc1cc2nc(N(C)CCCNC(=O)C3CCCO3)nc(N)c2cc1OC (centres undefined)
inactive: Potency [1] | Potency [2] | Potency [3] | Potency [5] | outcome [6]
-7.87%: viability change [5]

NC(CO)C(=O)NNCc1ccc(O)c(O)c1O (centres undefined)
inactive: Potency [1] | Potency [2] | Potency [3] | Potency [5] | outcome [6] | Potency [7] | Potency [8]
-7.62%: viability change [5]

CCC1(C)CC(=O)NC1=O (centres undefined)
inactive: Potency [1] | Potency [2] | Potency [3] | activation [4] 1.44% | Potency [5] | outcome [6] | Potency [7] | Potency [8]
4.35%: viability change [5]

Cn1c(=O)c2c(ncn2C)n(C)c1=O
-2.67%: viability change [5]
inactive: Potency [1] | Potency [2] | Potency [3] | Potency [5] | outcome [6] | Potency [8]

CN1C(C(=O)Nc2ccccn2)=C(O)c2ccccc2S1(=O)=O
inactive: Potency [1] | Potency [9] | Potency [2] | Potency [3] | activation [4] 0.812% | outcome [6] | Potency [7] | Potency [8]

CN1C2CCC1CC(OC(=O)C(CO)c1ccccc1)C2 (centres undefined)
inactive: Potency [1] | Potency [2] | Potency [3] | Potency [5] | outcome [6] | Potency [7] | Potency [8]
0.769% and 1.89%: viability change [5]

CC(C)NCC(O)COc1ccc(CCOCC2CC2)cc1 (centres undefined)
-1.98%: viability change [5]
inactive: Potency [1] | Potency [2] | Potency [3] | Potency [5] | outcome [6] | Potency [7] | Potency [8]

Fc1ccc([C@@H]2CCNC[C@H]2COc2ccc3c(c2)OCO3)cc1
inactive: Potency [1] | Potency [2] | activation [4] 7.94% | Potency [5] | outcome [6] | Potency [7] | Potency [8]
10.5%: viability change [5]

NC(=O)NO
inactive: Potency [1] | Potency [2] | Potency [3] | activation [4] 1.12% | Potency [5] | outcome [6] | Potency [7] | Potency [8]
-1.36%: viability change [5]

O=c1c(O)c(-c2ccc(O)c(O)c2)oc2cc(O)cc(O)c12
inactive: Potency [9] | Potency [2] | activation [4] 0.938% | Potency [5] | outcome [6] | Potency [7] | Potency [8]
-9.26%: viability change [5]

Nc1nnc(-c2cccc(Cl)c2Cl)c(N)n1
-4.23%: viability change [5]
inactive: Potency [9] | Potency [2] | Potency [3] | activation [4] 0.938% | Potency [5] | outcome [6] | Potency [7] | Potency [8]

Cc1cc(C(C)(C)C)cc(C)c1CC1=NCCN1
inactive: Potency [9] | Potency [2] | Potency [3] | Potency [5] | outcome [6] | Potency [7] | Potency [8]
1.17%: viability change [5]

CC[C@@]1(O)C(=O)OCc2c1cc1n(c2=O)Cc2cc3c(CN(C)C)c(O)ccc3nc2-1
inactive: Potency [9]

O=C(c1ccc(OCCN2CCCCC2)cc1)c1c(-c2ccc(O)cc2)sc2cc(O)ccc12
inactive: Potency [1] | Potency [2] | outcome [6] | Potency [7] | Potency [8]

CS(=O)(=O)CCNCc1ccc(-c2ccc3ncnc(Nc4ccc(OCc5cccc(F)c5)c(Cl)c4)c3c2)o1
inactive: Potency [9]

Cc1cn([C@H]2C=C[C@@H](CO)O2)c(=O)[nH]c1=O
0.63%: viability change [5]
inactive: Potency [9] | Potency [2] | Potency [3] | Potency [5] | outcome [6] | Potency [7] | Potency [8]

Clc1ccc2nsnc2c1NC1=NCCN1
-2.06%: viability change [5]
inactive: Potency [9] | Potency [2] | Potency [5] | outcome [6]

CCC1(c2ccccc2)C(=O)NCNC1=O
0.001%: viability change [5]
inactive: Potency [1] | Potency [3] | Potency [5] | outcome [6] | Potency [7] | Potency [8]

CC(=O)OCC(CCn1cnc2cnc(N)nc21)COC(C)=O
inactive: Potency [9]

COc1ccc(C2CNC(=O)C2)cc1OC1CCCC1 (centres undefined)
3.91%: viability change [5]
inactive: Potency [2] | Potency [3] | activation [4] 0.812% | Potency [5] | outcome [6] | Potency [7] | Potency [8]

COc1cc2nc(N3CCN(C(=O)c4ccco4)CC3)nc(N)c2cc1OC
-4.77%: viability change [5]
inactive: Potency [1] | Potency [5] | outcome [6]

CC(C)NCC(O)c1ccc(O)c(O)c1 (centres undefined)
inactive: Potency [2] | Potency [3] | activation [4] 0.688% and 0.188% | Potency [5] | outcome [6] | Potency [7] | Potency [8]
-5.16%: viability change [5]

CN(CCOc1ccc(NS(C)(=O)=O)cc1)CCc1ccc(NS(C)(=O)=O)cc1
inactive: Potency [9]

Nc1nc2c(ncn2COC(CO)CO)c(=O)[nH]1
inactive: Potency [9] | Potency [2] | Potency [3] | activation [4] 0.625% | Potency [5] | outcome [6] | Potency [7] | Potency [8]
2.85%: viability change [5]

CN(C)CCOC(c1ccccc1)c1ccccc1
2.71%: viability change [5]
inactive: Potency [2] | Potency [3] | activation [4] -3.31% | Potency [5] | outcome [6] | Potency [7] | Potency [8]

Cn1cnc2c1c(=O)[nH]c(=O)n2C
-9.08%: viability change [5]
inactive: Potency [2] | Potency [3] | activation [4] 0.562% | Potency [5] | outcome [6] | Potency [7] | Potency [8]
